Assay results: PubChem BioAssay (Tox21)
The source made the active and inactive calls. Unless noted, calls come from the whole dose curve; as a rule, active = well fitted curve in the direction sought with a large enough effect in the repeat runs; inconclusive = weak or mixed curves; inactive = no such curve, though single readings can be large; an effect the other way counts as inactive or inconclusive.

Columns and labels:
[1] = qHTS assay for identifying genotoxic compounds that show differential cytotoxicity against isogenic chicken DT40 cell lines with known DNA damage response pathways - wild type cell line (AID 743012); note: nearly all actives have a fitted effect of over 60% in size; note: potency is the fitted concentration of half-maximal effect
In short: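 First, wild type DT40 cells were plated at 300 per well and equilibrated about 0.5 h at 37 C/5% CO2. Next, compounds in DMSO were added and exposure lasted 40 h. Finally, CellTiter-Glo was added for 30 min at room temperature and luminescence recorded.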

[2] = qHTS assay for identifying genotoxic compounds that show differential cytotoxicity against isogenic chicken DT40 cell lines with known DNA damage response pathways - Rev3 mutant cell line (AID 743014); note: nearly all actives have a fitted effect of over 55% in size; note: potency is the fitted concentration of half-maximal effect
[3] = qHTS assay to identify small molecule antagonists of the androgen receptor (AR) signaling pathway using the MDA cell line - cell viability counter screen (AID 743041; note: nearly all actives have a fitted effect of over 45% in size; note: potency is the fitted concentration of half-maximal effect)
In short: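 Viability counter screen run alongside the AR antagonist reporter: cells seeded 5 h before compound, R1881 added, 16 h incubation at 37C without CO2, fluorescent CellTiter-Fluor signal quantified.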

[4] = qHTS assay to identify small molecule antagonists of the thyroid receptor (TR) signaling pathway (AID 743065); note: nearly all actives have a fitted effect of over 55% in size; note: potency is the fitted concentration of half-maximal effect
In short: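 GH3.TRE-Luc rat pituitary cells carrying two TR response elements driving luciferase were plated for 4 h, given compound plus 1 nM T3 (final), and incubated 23.5 h at 37 C. ONE-Glo luminescence measured reporter inhibition; CellTiter-Fluor fluorescence tracked cytotoxicity.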

[5] = molecular target: Estrogen receptor (Homo sapiens) (UniProt P03372); assay: qHTS assay to identify small molecule antagonists of the estrogen receptor alpha (ER-alpha) signaling pathway (AID 743069; active = well fitted curve in the direction sought with a large enough effect in the signal ratio in the repeat runs, not every such curve was filed as active; inconclusive = weak or mixed curves, or effect the other way; inactive = no such curve, though single readings can be large or run the other way; the % refers to the signal ratio; note: potency is the fitted concentration of half-maximal effect)
In short: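 Estradiol-stimulated ER-alpha-UAS-bla HEK293 cells, 18 hr compound exposure at 37C. LiveBLAzer B/G substrate, 2 hr RT, fluorescence read.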

[6] = molecular target: Estrogen receptor (Homo sapiens) (UniProt P03372); assay: qHTS assay to identify small molecule agonists of the estrogen receptor alpha (ER-alpha) signaling pathway (AID 743075; calls by dose curve;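 note: HEK293 GripTite cells with ER-alpha and UAS-driven beta-lactamase reporter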)
[7] = qHTS assay to identify small molecule antagonists of the estrogen receptor alpha (ER-alpha) signaling pathway using the BG1 cell line (AID 743080; calls by dose curve;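 note: BG1 cells stimulated with 17beta-estradiol alongside compound; nearly all actives have a fitted effect of over 25% in size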; note: potency is the fitted concentration of half-maximal effect)
In short: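 Quantitative HTS on the Tox21 10K library: BG1 cells with endogenous ER-alpha and ERE-luciferase reporter, 17beta-estradiol stimulation, 21.5 h compound exposure, luminescence endpoint with parallel fluorescence cytotoxicity counter-read.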

[8] = qHTS assay to identify small molecule antagonists of the estrogen receptor alpha (ER-alpha) signaling pathway using the BG1 cell line - cell viability counter screen (AID 743081);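 note: compound given together with 17beta-estradiol as the ER stimulus; nearly all actives have a fitted effect of over 45% in size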; note: potency is the fitted concentration of half-maximal effect
Aromatase (Homo sapiens) = Aromatase (Homo sapiens) (UniProt P11511); assay: qHTS assay to identify aromatase inhibitors (AID 743083); note: nearly all actives have a fitted effect of over 55% in size; note: potency is the fitted concentration of half-maximal effect
[9] = qHTS assay for identifying genotoxic compounds that show differential cytotoxicity against isogenic chicken DT40 cell lines with known DNA damage response pathways - Rad54/Ku70 mutant cell line (AID 743015); note: nearly all actives have a fitted effect of over 60% in size; note: potency is the fitted concentration of half-maximal effect
[10] = molecular target: Androgen receptor (Homo sapiens) (UniProt P10275); assay: qHTS assay to identify small molecule agonists of the androgen receptor (AR) signaling pathway using the MDA cell line (AID 743040; note: nearly all actives have a fitted effect of over 20% in size)
In short: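 Luminescence from ONE-Glo, read after 30 min at room temperature, reflects MMTV-driven luciferase in MDA-kb2 cells (AR- and GR-responsive). Treatment lasted 16 h at 37C, 0% CO2.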

[11] = molecular target: Androgen receptor (Homo sapiens) (UniProt P10275); assay: qHTS assay to identify small molecule antagonists of the androgen receptor (AR) signaling pathway using the MDA cell line (AID 743042; note: nearly all actives have a fitted effect of over 55% in size)
In short: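 MDA-kb2 cells (human breast carcinoma, stably carrying an MMTV-luciferase reporter responsive to AR and GR) were plated at 3,000 cells/well and preincubated 5 hr at 37C, then given compound plus R1881 agonist for 16 h. ONE-Glo luminescence was read.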

[12] = qHTS assay to identify small molecule antagonists of the estrogen receptor alpha (ER-alpha) signaling pathway - cell viability counter screen (AID 743074; calls by dose curve;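 note: HEK293 cells carrying ER-alpha-UAS-bla reporter stimulated with 17beta-estradiol; nearly all actives have a fitted effect of over 45% in size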)
[13] = molecular target: Estrogen receptor (Homo sapiens) (UniProt P03372); assay: qHTS assay to identify small molecule agonists of the estrogen receptor alpha (ER-alpha) signaling pathway using the BG1 cell line (AID 743079); settings: BG1Luc4E2 cells, ERE-luciferase agonist, 22 h; activation: at 70.3 µM (top of the series); note: nearly all actives have a fitted effect of over 20% in size
[14] = qHTS assay to identify small molecule antagonists of the thyroid receptor (TR) signaling pathway - cell viability counter screen (AID 743064); note: nearly all actives have a fitted effect of over 50% in size; note: potency is the fitted concentration of half-maximal effect
In short: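 GH3.TRE-Luc cells, 4 h pre-plating; cpd + T3 1 nM final; 37 °C 23.5 h; CellTiter-Fluor 30 min; fluorescence read.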

[15] = qHTS assay to identify small molecule antagonists of the androgen receptor (AR) signaling pathway - cell viability counter screen (AID 743033; note: nearly all actives have a fitted effect of over 45% in size)
[16] = tested on: thyroid hormone receptor (rat, GH3 cells); assay: qHTS assay to identify small molecule agonists of the thyroid receptor (TR) signaling pathway (AID 743066; calls by dose curve)

Measured: Potency

Sequence of Aromatase (Homo sapiens) (P11511 whole entry, looked up): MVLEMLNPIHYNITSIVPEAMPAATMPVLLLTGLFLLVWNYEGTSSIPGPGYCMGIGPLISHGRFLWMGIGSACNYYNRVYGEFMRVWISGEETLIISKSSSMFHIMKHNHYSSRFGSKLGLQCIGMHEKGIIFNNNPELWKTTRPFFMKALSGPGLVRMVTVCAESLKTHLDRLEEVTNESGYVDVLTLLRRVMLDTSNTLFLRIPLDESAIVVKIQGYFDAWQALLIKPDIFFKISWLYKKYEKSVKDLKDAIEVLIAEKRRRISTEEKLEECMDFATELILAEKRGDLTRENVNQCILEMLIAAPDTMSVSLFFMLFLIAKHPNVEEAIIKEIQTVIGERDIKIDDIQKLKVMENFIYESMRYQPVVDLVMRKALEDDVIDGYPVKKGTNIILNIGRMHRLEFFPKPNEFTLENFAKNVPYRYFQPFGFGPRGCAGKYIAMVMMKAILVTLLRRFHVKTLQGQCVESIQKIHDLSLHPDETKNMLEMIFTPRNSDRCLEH
Sequence of Estrogen receptor (Homo sapiens) (P03372 whole entry, looked up): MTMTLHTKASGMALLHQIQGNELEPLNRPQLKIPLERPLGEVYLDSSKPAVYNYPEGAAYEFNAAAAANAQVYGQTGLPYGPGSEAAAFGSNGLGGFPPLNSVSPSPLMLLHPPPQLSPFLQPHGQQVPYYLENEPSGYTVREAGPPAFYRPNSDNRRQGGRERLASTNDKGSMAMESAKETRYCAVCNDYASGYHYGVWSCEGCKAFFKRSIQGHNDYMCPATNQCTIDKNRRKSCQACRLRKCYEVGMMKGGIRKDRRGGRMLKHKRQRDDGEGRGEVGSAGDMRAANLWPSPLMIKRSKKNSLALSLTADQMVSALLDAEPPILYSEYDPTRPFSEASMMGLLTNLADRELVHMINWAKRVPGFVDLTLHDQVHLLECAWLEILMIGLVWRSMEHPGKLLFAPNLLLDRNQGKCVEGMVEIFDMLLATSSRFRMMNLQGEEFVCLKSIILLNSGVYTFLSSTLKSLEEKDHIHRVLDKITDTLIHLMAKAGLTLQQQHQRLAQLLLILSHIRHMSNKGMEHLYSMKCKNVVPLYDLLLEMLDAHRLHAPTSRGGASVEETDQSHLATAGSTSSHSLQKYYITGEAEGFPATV
Sequence of Androgen receptor (Homo sapiens) (P10275 whole entry, looked up): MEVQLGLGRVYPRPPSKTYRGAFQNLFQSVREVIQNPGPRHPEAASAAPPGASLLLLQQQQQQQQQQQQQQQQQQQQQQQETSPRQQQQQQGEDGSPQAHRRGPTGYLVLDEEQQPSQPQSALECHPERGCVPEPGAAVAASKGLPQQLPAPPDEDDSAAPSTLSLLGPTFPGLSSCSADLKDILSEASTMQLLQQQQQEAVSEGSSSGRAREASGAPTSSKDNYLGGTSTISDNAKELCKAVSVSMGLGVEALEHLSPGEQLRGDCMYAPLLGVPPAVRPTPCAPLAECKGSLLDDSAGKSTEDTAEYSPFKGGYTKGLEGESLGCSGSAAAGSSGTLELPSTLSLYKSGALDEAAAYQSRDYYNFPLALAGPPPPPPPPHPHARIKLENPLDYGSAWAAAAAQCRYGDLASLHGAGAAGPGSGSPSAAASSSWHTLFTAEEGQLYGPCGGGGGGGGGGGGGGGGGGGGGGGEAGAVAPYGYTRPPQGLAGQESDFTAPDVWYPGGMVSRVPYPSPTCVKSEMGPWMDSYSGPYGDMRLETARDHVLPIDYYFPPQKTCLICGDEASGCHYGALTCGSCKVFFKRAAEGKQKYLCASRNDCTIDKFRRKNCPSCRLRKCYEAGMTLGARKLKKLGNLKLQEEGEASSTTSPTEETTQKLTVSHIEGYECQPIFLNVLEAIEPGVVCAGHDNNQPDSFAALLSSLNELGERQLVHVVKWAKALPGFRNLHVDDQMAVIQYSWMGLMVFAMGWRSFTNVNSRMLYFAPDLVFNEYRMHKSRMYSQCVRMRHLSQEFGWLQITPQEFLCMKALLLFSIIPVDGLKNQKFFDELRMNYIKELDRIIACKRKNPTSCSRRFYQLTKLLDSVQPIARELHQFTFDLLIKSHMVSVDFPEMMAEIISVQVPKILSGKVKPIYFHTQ

C[C@H](/C=C/[C@H](C)C(C)(C)O)[C@H]1CC[C@H]2/C(=C/C=C3C[C@@H](O)C[C@H](O)C3)CCC[C@]12C
active: [4] 16.8 µM | [5] 23.9 µM [inconclusive] | [7] 29.8 µM
inactive: [1] | [2] | [3] | [6] | [8] | Aromatase (Homo sapiens)

CCCCCCCCCCCCCCCCSCC(COC)COP(=O)([O-])OCC[N+](C)(C)C (centres undefined)
active: [4] 18.8 µM | [5] 21.3 µM [inhibitor]
not listed: [1] | Aromatase (Homo sapiens) | [14] | [15] | [16]
inactive: all other assays above

CCc1ccc2c(c1)N(CC(C)CN(C)C)c1ccccc1S2 (centres undefined)
active: [1] 6.68 µM | [2] 5.31 µM | [9] 8.41 µM | [14] 11.9 µM | [4] 11.9 µM
inactive: [12] | [6] | [13] | [7] | [8]

C[C@@H]1CCC2[C@@H](C)[C@@H](O)O[C@@H]3O[C@@]4(C)CC[C@@H]1[C@@]23OO4 (some centres undefined)
active: [1] 0.119 µM | [14] 2.11 µM | [4] 0.75 µM | [5] 9.52 µM [inconclusive]
inactive: [12] | [13] | [7]

CO[C@@]1(NC(=O)C2SC(=C(C(N)=O)C(=O)O)S2)C(=O)N2C(C(=O)O)=C(CSc3nnnn3C)CS[C@@H]21 (some centres undefined)
not listed: [5] | [6] | [7] | [10] | [11] | [13]
inactive: all other assays above

CO[C@H]1C=CO[C@@]2(C)Oc3c(C)c(O)c4c(O)c(c(/C=N/N5CCN(C6CCCC6)CC5)c(O)c4c3C2=O)NC(=O)/C(C)=C\C=C[C@H](C)[C@H](O)[C@@H](C)[C@@H](O)[C@@H](C)[C@H](OC(C)=O)[C@@H]1C
inactive: [15] | [12] | [6]
active: [1] 3.35 µM | [2] 8.41 µM | [3] 23.7 µM | [5] 19 µM [inconclusive] | [8] 26.6 µM | Aromatase (Homo sapiens) 33.5 µM

C=C1/C(=C\C=C2/CCC[C@]3(C)[C@@H]([C@H](C)OCCC(C)(C)O)CC[C@@H]23)C[C@@H](O)C[C@@H]1O
inactive: [15] | [3] | [14] | [16] | [12] | Aromatase (Homo sapiens)
active: [1] 8.41 µM | [9] 13.3 µM | [4] 37.6 µM

CCCCCCCCCCCCCCCC(=O)O[C@@H]1CC(C)=C(/C=C/C(C)=C/C=C/C(C)=C/C=C/C=C(C)/C=C/C=C(C)/C=C/C2=C(C)C[C@@H](OC(=O)CCCCCCCCCCCCCCC)CC2(C)C)C(C)(C)C1
not listed: [4] | [5] | [10] | [11] | [14]
inactive: all other assays above
